PTHR1 ag: PTHR1 (human) receptor agonism. Potency, µM (doses to about 115 µM), for the others: at the highest dose activation, hits mostly activators. actives 0.075% (n = 410,000). Q03431. AID 743266. HEK293 GP2 PTHR1 cells, GloSensor cAMP luminescence, 1 h; note: nearly all actives have a fitted effect of over 55% in size
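HEK-293-derived GP2 cells expressing PTHR1 and a GloSensor cAMP reporter, 3,000/well, plated overnight, given luciferin plus IBMX (each 0.5 mM as added) for 1 h at 37 °C, then compound for 1 h at 37 °C. Luminescence was read after 15 min at room temperature.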
GLP1R ag: GLP-1 receptor (human) agonism | P43220 | HEK293 GLP-1R CRE-luciferase, luminescence, 4-6 h; cells express a hypersensitive GLP-1R form | Potency, µM (doses to about 45.6 µM), without a hit: at the highest dose activation, hits mostly activators | actives 0.007% (n = 380,000) | AID 624172; note: % of control where 0% means no effect
GLP1R inv ag: inverse agonists of human GLP-1 receptor. HEK293 GLP-1R CRE-luciferase, luminescence, 24 h; GLP-1R form is constitutively active. Potency, µM (titrated, usually from 38.3 µM), without a hit: top-dose activity change, negative = inhibition, most hits filed as inhibitors. actives 1.6% (n = 410,000). AID 624417; note: % is set by controls: 0 for no effect and ±100 for the full control effect; nearly all actives have a fitted effect of over 55% in size
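Stable HEK293 clone (constitutively active GLP-1R + cAMP-response luciferase); 200 cells/uL plated, 12 h pre-culture, compound 24 hr, 37 deg C/5% CO2; detection reagent 12 min RT; luminescence.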
GLS inhibitor: inhibitors of human glutaminase (GLS); O94925; AID 624170; Potency, µM (doses to about 45.5 µM), inactives show at the highest dose activity change, negative = inhibition, most hits filed as inhibitors; GLS enzymatic activity, qHTS titration; actives 0.21% (n = 410,000); note: % is set by controls: 0 for no effect and ±100 for the full control effect
Target sequence (O94925 whole entry, looked up): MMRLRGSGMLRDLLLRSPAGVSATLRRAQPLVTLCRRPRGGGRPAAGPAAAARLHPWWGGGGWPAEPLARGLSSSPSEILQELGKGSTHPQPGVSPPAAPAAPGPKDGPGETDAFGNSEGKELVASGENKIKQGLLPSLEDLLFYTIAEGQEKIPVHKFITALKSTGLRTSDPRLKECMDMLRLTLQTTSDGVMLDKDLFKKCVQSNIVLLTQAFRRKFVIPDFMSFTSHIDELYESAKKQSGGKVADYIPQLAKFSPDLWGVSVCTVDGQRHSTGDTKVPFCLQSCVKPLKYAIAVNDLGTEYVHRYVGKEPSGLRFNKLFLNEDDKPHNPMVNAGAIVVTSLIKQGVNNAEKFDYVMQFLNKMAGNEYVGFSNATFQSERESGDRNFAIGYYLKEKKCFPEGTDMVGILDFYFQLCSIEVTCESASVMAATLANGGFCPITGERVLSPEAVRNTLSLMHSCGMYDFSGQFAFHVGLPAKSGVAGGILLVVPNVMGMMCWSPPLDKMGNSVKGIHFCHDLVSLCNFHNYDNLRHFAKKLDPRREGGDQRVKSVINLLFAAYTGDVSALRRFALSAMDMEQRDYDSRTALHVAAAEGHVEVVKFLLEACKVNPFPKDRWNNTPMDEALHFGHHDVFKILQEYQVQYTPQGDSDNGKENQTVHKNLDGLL
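Two-point fluorescence kinetic (t0, 30 min RT) for hKGA; glutamate detected via glutamate oxidase–HRP–Amplex Red. Substrate: 1 mM L-glutamine solution; buffer 45 mM KH2PO4, pH 8.2.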
12-LOX inh: inhibitors of human 12S-lipoxygenase ALOX12; P18054; purified 12hLO, xylenol orange hydroperoxide absorbance; Potency, µM (doses to about 108 µM), inactives show top-dose activity change, negative = inhibition, most hits filed as inhibitors; actives 1.1% (n = 580,000); note: % is set by controls: 0 for no effect and ±100 for the full control effect
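Purified human 12hLO (150 nM final) in 25 mM Hepes, 0.01% Triton X-100, pH 7.0 was preincubated 15 min at room temperature with compound. Then 40 uM arachidonic acid was added, 30 min. Hydroperoxide was read by Fe-XO absorbance ratio 573/405 nm.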
Glioma ERSR ind: ER stress response induction in glioma | U87-MG GRP78 promoter luciferase reporter, 16 h | Potency, µM, for the others: at the highest dose activation, usual class: activators | actives 0.02% (n = 420,000); note: series mostly up to about 76 µM; % of control where 0% means no effect; nearly all actives have a fitted effect of over 35% in size
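Stably transfected U87-MG glioma cells carrying a GRP78-based luciferase sensor; 16 h compound incubation. Luminescence end-point read 10 min after Bright-Glo addition at room temperature.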
* hit, by the source's call; i = inactive; u = inconclusive; x = not tested or not shown; [ ] = dose if it differs, or a comment. Sampled rows, rich in hits. Any-hit rate of the full collection: about 2.3%. Calls come from the whole dose curve; as a rule, active = well fitted curve in the direction sought with a large enough effect; inconclusive = small, poorly fitted or top-dose-only effect, or another doubt; inactive = no such curve, though single readings can be large; an effect the other way counts as inactive or inconclusive. Potency is the fitted concentration of half-maximal effect.

SMILES	PTHR1 ag	GLP1R ag	GLP1R inv ag	GLS inhibitor	12-LOX inh	Glioma ERSR ind
S=C1NC2=C(CCC/C2=C\c2ccc(Cl)cc2)C(c2ccc(Cl)cc2)N1 (configuration not stated)	-49%	-1%	7.9µM*	91%	25µM*	-3%
COc1ccc(NC(=O)Cc2c(C)c3c(O)cc(C)cc3oc2=O)c(OC)c1	x	x	x	x	14%	x
O=C(c1ccc(F)cc1Cl)N1CCC2(CC1)NC(=O)N(c1ccccc1Cl)N2	x	x	x	x	1.4µM*	x
O=C(Nc1cccc(S(=O)(=O)N2CCOCC2)c1)c1cccc(CN2CCCC2=O)c1	x	x	x	x	6%	x
CCCC(CCC)C(=O)Nc1ccc(OC)cc1	x	x	x	x	-22%	x
CCCCOc1ccc(NC(=O)COc2ccc(CC)cc2)c2cccnc12	x	x	x	x	-2%	x
COCCCNc1oc(-c2cccs2)nc1C#N	x	x	x	x	-17%	x
O=C(Cn1cc(SCc2c(F)cccc2Cl)c2ccccc21)N1CCCCCC1	-40%	x	10µM*	6%	-7%	1%
O=C(O)/C=C/c1ccc(-c2ccc(Br)cc2Cl)o1	x	x	x	x	7.9µM*	x
O=C(c1ccccc1)c1nn(-c2ccccc2)c(=O)cc1C(F)(F)F	i	8%	u	-10%	2%	-5%
O=C(NCC(=O)N1CCN(c2ccccc2O)CC1)c1ccc2c(c1)OCO2	i	-6%	-12%	19%	32µM*	-3%
Cc1cccc(Cn2cc(C(=O)Nc3ccc(F)c(C(F)(F)F)c3)ccc2=O)c1	-32%	x	10µM*	-4%	-4%	-2%
Cc1ccc(S(=O)(=O)Nc2ccccc2C(=O)Nc2nc(-c3ccc(F)cc3)cs2)cc1	-36%	-18%	3.2µM*	14%	u	-4%
COc1cc(-c2nc3ccc(C)cn3c2NCc2ccccc2)ccc1SC1CCCCC1	-28%	0%	4µM*	15%	u	-3%
O=C(Cn1cnc2c(Cl)cc(Cl)cc2c1=O)N1CCCC1c1ccc2c(c1)OCCO2 (configuration not stated)	x	x	x	x	-9%	x
C1=C(c2ccccc2)Nc2nnnn2C1c1cccs1 (configuration not stated)	-20%[57.5 µM]	-3%	1%	6%	424%	2%
COC(=O)c1ccc(NC(=O)C2=C(c3ccccc3)S(=O)(=O)CCO2)cc1	x	x	x	x	-2%	x
CCCSc1ccc2nc(-c3ccccc3)cn2c1	i	-29%	2.5µM*	7%	u	-14%
OCCNCc1cc(Br)ccc1OCc1ccc(Cl)cc1Cl	-3%[57.5 µM]	-27%	6.3µM*	1%	-20%	-15%
COC(=O)c1cc(NC(=O)c2cc(-c3ccccc3Cl)oc2C(F)(F)F)ccc1N1CCOCC1	-25%	13%	4µM*	0%	-2%	-2%
Cc1ccc2c(c1)cc(C(=O)NCCc1ccccc1)n2C	x	x	x	x	-30%	x
CCc1ccccc1NC(=O)C(=O)c1c[nH]c2ccccc12	x	x	x	x	-30%	x
O=C(COc1cc(O)c2c(=O)cc(-c3ccccc3)oc2c1)NCCOCCO	x	x	x	x	0%	x
CCN1CCN(Cc2ccc(NC(=O)c3ccc(C)c(NC(=O)c4c[nH]c5cc(C(F)(F)F)ccc5c4=O)c3)cc2C(F)(F)F)CC1	-44%	0%	10µM*	11%	u	-13%
CC(=O)c1c(C)oc2c1cc(NS(=O)(=O)c1ccc(C(C)(C)C)cc1)c1ccccc12	-30%	x	11µM*	7%	-28%	x
SMILES	PTHR1 ag	GLP1R ag	GLP1R inv ag	GLS inhibitor	12-LOX inh	Glioma ERSR ind
COc1ccc2c(c1)c(C(=O)CNc1nc(C)cs1)c(C)n2C	-5%	13%	u	2%	8.9µM*	-3%
COc1ccccc1Cc1nc2ccccc2nc1SCC(=O)NCc1ccco1	x	x	x	x	-46%	x
Cc1ccc2cc(C(=O)N3CCCC(C(=O)N4CCOCC4)C3)[nH]c2c1 (configuration not stated)	x	x	x	x	8%	x
Cc1nn(-c2cccc(Br)c2)c(C)c1[C@@H]1C=C[C@@H](NS(C)(=O)=O)C1	x	x	x	x	11µM*	x
CCn1c(CC(=O)Nc2ccc(F)cc2)nnc1SCC(=O)Nc1ccc2ccccc2c1	x	x	x	x	12%	x
CN=C1S/C(=C/c2cn(CC(=O)OC)c3ccccc23)C(=O)N1C	i	22%	24%	4%	28µM*	-3%
Cc1ccc(C(=O)NC(=S)Nc2ccc(S(=O)(=O)N(C)c3ccccc3)cc2)cc1	-20%	-9%	-13%	13%	32µM*	-4%
Cc1ccc(-n2c(CNc3cccc(Cl)c3)n[nH]c2=S)cc1	i	3%	u	u	u	1%
CN1CCN(c2nc(-c3ccc(Cl)s3)cs2)CC1	-12%	4%	13%	0%	8.9µM*	3%
Cc1cc(=O)n(CC(=O)N2CCCC2)c(-c2ccccc2)n1	x	x	x	x	53%	x
CCOc1ccc(C(=O)Nc2ccc(S(=O)(=O)N3CCCCC3c3cccnc3)cc2)cc1 (configuration not stated)	-42%	x	u	1%	-23%	-6%
COc1cc(/C=C2\CCCc3c2nc2ccccc2c3C(=O)O)cc(Br)c1O	-24%	11%	72%	64%	50µM*	-2%
S=c1[nH]nc(COc2ccccc2)n1Cc1ccccc1	-25%	1%	u	4%	u	-3%
CC1CCCC(C)N1/N=C/c1ccc(O)c(O)c1 (configuration not stated)	i	-1%	32%	-7%	u	-4%
CCCc1nn2c(=O)cc(COc3cccc(NC(=O)c4cccs4)c3)nc2s1	x	x	x	x	9%	x
CC(=O)c1ccc(OCc2cc(C(=O)N(C)CCOc3ccc(C)cc3)no2)cc1	-35%	17%	10µM*	0%	-7%	-2%
COc1ccc(NC(=S)N(Cc2ccc(Cl)cc2)Cc2ccc(C(=O)O)cc2)cc1Cl	-27%	3%	u	2%	u	0%
CCc1nnc(NC(=O)c2ccc3ccccc3n2)s1	-77%	-2%	7.9µM*	-6%	-10%	-6%
COc1ccccc1NS(=O)(=O)c1cc([N+](=O)[O-])ccc1N/N=C/c1c[nH]c2ccccc12	i	0%	5µM*	15%	0%	-10%
CCNC(=O)c1cccc(NC(=O)C2CCCC2)c1	x	x	x	x	10%	x
CCOC(=O)C1=C(C)NC(C)=C(C(=O)OCC)C1c1cccs1	-16%	-1%	-26%	-8%	-2%	-5%
Cc1ccc(CNC(=O)CCS(=O)(=O)c2ccc(Br)cc2)cc1	i	5%	-14%	11µM*	11%	-5%
CN(C)CCNc1ncnc2c1cnn2-c1cccc(Cl)c1	-51%	x	u	6%	-26%	0%
